Shown is part of a subset that was picked to be rich in hits.
DT40 TDP1 no CPT – qHTS for Inhibitors of human tyrosyl-DNA phosphodiesterase 1 (TDP1): qHTS in cells in absence of CPT. DT40 Tdp1-/- hTDP1 cells, no CPT, ATP luminescence, 48 h. Potency, µM (series often up to 46.2 µM), without a hit: at the top dose activity change, negative = growth inhibition, actives largely listed as inhibitors. 420,000 tested, 15% active; further: potency means the concentration at half of the fitted maximal effect; nearly all actives have a fitted effect of over 55% in size
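Camptothecin absent (DMSO only). Human TDP1-complemented DT40 knockout cells, 400 cells/well, 37 °C for minimum 48 hr; ATP measured via CellTiter-Glo, 30 min dark incubation, luminescence.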
TDP1 cell CPT – growth inhibition of DT40 Tdp1-/-;hTDP1 cells with camptothecin (screen for TDP1 inhibitors); 420,000 tested, 12% active; chicken DT40 Tdp1-/-;hTDP1 cells + 20 nM CPT, ATP luminescence, 48 h; Potency, µM (highest dose often 46.2 µM), without a hit: top-dose activity change, negative = growth inhibition, hits mostly inhibitors; further: potency means the concentration at half of the fitted maximal effect; nearly all actives have a fitted effect of over 55% in size
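Chicken DT40 Tdp1-/- cells stably complemented with human TDP1 were seeded at 400 cells/well in medium containing 20 nM camptothecin, exposed to pin-transferred compounds, and grown at 37 °C for at least 48 hr. Viability was read as ATP luminescence.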
IL1B secr inh – inhibitors of inflammasome signaling (IL-1 beta secretion); THP-1 LPS/ATP IL-1B secretion, AlphaLISA, 16 h; hits give low values; activity change, % at 57.5 µM; 360,000 tested, 4.7% active; in the data active means activity change below about -50%; inconclusive means mostly about -30% to -49%
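Secreted IL-1B measured by AlphaLISA bead assay after 16 h compound exposure of THP-1 cells; compounds (final up to 57.5 uM) added 1 h before LPS (250 ng/mL) and ATP (1.25 mM) stimulation; lower signal means less secretion.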
HT1080 IDH1KD tx – HT-1080 IDH1 knockdown cell toxicity (counter line). HT-1080 IDH1 knockdown viability, ATP luminescence, 48 h. Potency, µM (series often up to 46.1 µM), without a hit: top-dose activity, negative = toxicity, hits mostly cytotoxic. 360,000 tested, 2% active. AID 686971;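 further: potency means the concentration at half of the fitted maximal effect; 0% = DMSO wells and -100% = cell-free medium wells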
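HT-1080-IDH1KD cells (IDH1 knocked down), 750/well in RPMI with 5% FBS, treated with compound 48 h at 37 degrees C. Viability by CellTiter-Glo luminescence, normalised to DMSO and no-cell wells; concentration-response curves classed.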
ALOX12 inh – blocks human arachidonate 12S-lipoxygenase | AID 1671190 | Potency, µM (highest dose often 108 µM), for inactives: at the highest dose activity change, negative = inhibition, usual class: inhibitors | 580,000 tested, 1.1% active | purified 12hLO, xylenol orange hydroperoxide absorbance | P18054; further: potency means the concentration at half of the fitted maximal effect
Target sequence (P18054 whole entry, looked up): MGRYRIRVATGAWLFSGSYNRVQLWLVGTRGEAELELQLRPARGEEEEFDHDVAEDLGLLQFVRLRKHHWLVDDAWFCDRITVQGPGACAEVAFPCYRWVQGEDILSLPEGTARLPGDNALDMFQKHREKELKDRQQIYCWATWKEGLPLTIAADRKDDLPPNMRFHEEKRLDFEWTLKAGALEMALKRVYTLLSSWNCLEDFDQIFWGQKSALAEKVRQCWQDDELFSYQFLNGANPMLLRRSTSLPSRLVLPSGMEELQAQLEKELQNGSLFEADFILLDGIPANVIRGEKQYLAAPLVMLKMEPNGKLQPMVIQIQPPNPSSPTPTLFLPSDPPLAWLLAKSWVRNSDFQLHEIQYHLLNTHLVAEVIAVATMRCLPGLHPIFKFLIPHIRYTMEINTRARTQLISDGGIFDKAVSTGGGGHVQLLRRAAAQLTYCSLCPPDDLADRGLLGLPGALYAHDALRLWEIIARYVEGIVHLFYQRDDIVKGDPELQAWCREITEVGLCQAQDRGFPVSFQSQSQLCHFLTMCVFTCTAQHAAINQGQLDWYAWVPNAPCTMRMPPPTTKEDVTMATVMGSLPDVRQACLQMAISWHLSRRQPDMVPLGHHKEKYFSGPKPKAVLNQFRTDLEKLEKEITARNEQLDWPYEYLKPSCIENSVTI
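Purified human 12hLO at 150 nM in 25 mM Hepes, 0.01% Triton X-100, pH 7.0, preincubated 15 min at room temperature with compound. Reaction started with 40 uM arachidonic acid, 30 min at room temperature. Hydroperoxide measured by Fe-xylenol orange, 573/405 nm absorbance ratio.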
HT1080-NT tox – kills 2HG-producing HT-1080-NT fibrosarcoma cells; AID 686970; HT-1080-NT fibrosarcoma viability, CellTiter-Glo ATP luminescence, 48 h; Potency, µM (titrated, usually from 46.1 µM), for inactives: at the highest dose activity, negative = less viability, usual class: cytotoxic; 360,000 tested, 1.6% active;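 further: NT is the 2HG producing partner of a matched IDH1 knockdown line; potency means the concentration at half of the fitted maximal effect; 0% = DMSO-treated cells and -100% = media-only wells without cells; nearly all actives have a fitted effect of over 55% in size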
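HT-1080-NT; 750 cells/well; 5% FBS RPMI; 48 h compound, 37 degrees C; CellTiter-Glo luminescence; curve fitting and curve-class assignment.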
* hit, by the source's call; i = inactive; ? = inconclusive; . = no result given; [ ] = dose if it differs, or a comment. Unless noted, the call rests on the fitted dose curve; in most records, active means well fitted curve in the direction sought with a large enough effect; inconclusive means small, poorly fitted or top-dose-only effect, or another doubt; inactive means no such curve, though single readings can be large; an effect the other way counts as inactive or inconclusive. Unless noted, on the % scale 0 is the no-effect control and ±100 the full control effect.

SMILES	DT40 TDP1 no CPT	TDP1 cell CPT	IL1B secr inh	HT1080 IDH1KD tx	ALOX12 inh	HT1080-NT tox
CCn1c(CNC(=O)c2ccc(Cl)cc2)nnc1SCC(=O)N1CCOCC1	4.7%	3.9%	0.0	10.5%	16.1%	5.4%
Cc1nc2ccc(N)cc2c(=O)n1Cc1ccc(Cl)cc1	-29.2%	-14.2%	0.2	-9.7%	?	-2.7%
COc1ccc(C2CC(c3ccccc3Cl)=NN2c2ccc(S(N)(=O)=O)cc2)cc1 (stereo unspecified)	?	?	?	?	?	18.4µM*
COc1ccc(COC(=O)C2=C(C)NC(=O)NC2c2ccc(F)cc2)cc1 (stereo unspecified)	?	?	-52.4*	-17.9%	-30.2%	-27.1%
CSc1cccc(NC(=O)C2CCN(S(=O)(=O)c3ccc4[nH]c5c(c4c3)CCCCC5)CC2)c1	20.6µM*	?	.	.	?	.
CNC(=O)N1C[C@@H](CN(C)C)[C@H](NC(=O)c2cc(C)cc(C)c2)C1	.	.	.	.	4.9%	.
COc1ccc(Nc2nc3cc(C)ccc3nc2NS(=O)(=O)c2ccc(C)cc2)cc1	.	.	.	.	8.7%	.
COCCNS(=O)(=O)c1cc(C(=O)O)cc(-c2cccc3cccnc23)c1	.	.	.	.	37.1%	.
O=C(CCN1CCC(c2cccs2)=N1)c1cccs1	5.17µM*	5.8µM*	-8.7	24.8%	164.7%	12.5%
CCOC(=O)c1ccc2[nH]c(CSCC(=O)Nc3ccc(CC)cc3)cc(=O)c2c1	.	.	.	.	-26.6%	.
COc1ccc(C(=O)Nc2cccc(NC(=O)c3ccc(OC)c(OC)c3)n2)cc1OC	7.31µM*	8.2µM*	-22.3	-17.0%	-0.6%	-28.2%
Cc1ccc(Cn2c(SCc3ccc(C(=O)NC4CCCCC4)cc3)nc3ccncc32)cc1	20.6µM*	?	.	.	-20.2%	.
CCOc1ccc(-c2cc(C(=O)NCCCn3ccnc3)c3cc(Br)ccc3n2)cc1	10.3µM*	11.6µM*	-99.1*	?	?	?
Cc1cc(C(C)(C)C)ccc1OCCOCCN1CCCC1	?	?	-21.1	-7.4%	?	-1.4%
O=C(NCc1ccccc1)C(c1ccc(-c2ccccc2)cc1)N1CCN(c2ccccc2F)CC1 (stereo unspecified)	?	18.4µM*	-7.8	1.6%	12.8%	-5.4%
CC(=O)NNC(=O)c1[nH]c2ccc(Cl)cc2c1-c1ccccc1	?	-27.3%	7.1	?	132.9%	-28.2%
NCC1CCN(C2CCCCC2)CC1	.	.	.	.	-7.7%	.
CCOc1ccc(CNC(=O)CSc2cc(=O)n(CC)c3ccccc23)cc1	?	-2.8%	.	.	-20.6%	.
COc1cc(OC)cc(C(=O)Nc2cccc(-c3cn4ccsc4n3)c2)c1	18.4µM*	13µM*	.	.	-9.4%	.
COc1ccc(C2C(C#N)=C3NC(=O)c4c(sc5c4CCCCC5)N3C3=C2C(=O)CC(C)(C)C3)cc1 (stereo unspecified)	23.1µM*	16.4µM*	-23.8	?	-9.5%	?
CCn1c(=O)n(CC(=O)N(C)Cc2ccc(C)cc2C)c2ccccc21	.	.	.	.	-1.9%	.
CCC(C)c1ccccc1N1CC(C(=O)Nc2cccc(S(=O)(=O)N3CCOCC3)c2)CC1=O (stereo unspecified)	18.4µM*	18.4µM*	i	0.9%	137.5%	-2.3%
COc1ccc(N2C(=O)CS(=O)(=O)C23C(=O)N(Cc2cccc(F)c2)c2ccccc23)cc1OC (stereo unspecified)	?	-23.6%	.	.	-19.1%	.
COc1cccc(N2CCN(C(=O)C(CCSC)NS(=O)(=O)c3ccc4c(c3)oc(=O)n4C)CC2)c1 (stereo unspecified)	-17.9%	-21.6%	.	.	-11.2%	.
Cc1cc(Cl)c(C)c(S(=O)(=O)N2CCCC2c2nnc3ccccn23)c1Cl (stereo unspecified)	.	.	.	.	17.9%	.
Cc1cc(C(=O)N/N=C/c2cccs2)cs1	.	.	.	.	-10.8%	.
